From PubChem
TDP1 cell CPT – growth inhibition of DT40 Tdp1-/-;hTDP1 cells with camptothecin (screen for TDP1 inhibitors). chicken DT40 Tdp1-/-;hTDP1 cells + 20 nM CPT, ATP luminescence, 48 h. Potency, µM (top dose mostly 46.2 µM), hits mostly inhibitors. hit rate 12% among 420,000. AID 686979; further: nearly all actives have a fitted effect of over 55% in size
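Cell growth measured by CellTiter-Glo luminescence after a minimum 48 h, 37 C compound exposure with 20 nM CPT in Tdp1-knockout DT40 cells stably expressing hTDP1, seeded 400/well; qHTS titration format.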
TDP1 cell noCPT – qHTS for Inhibitors of human tyrosyl-DNA phosphodiesterase 1 (TDP1): qHTS in cells in absence of CPT. DT40 Tdp1-/- hTDP1 cells, no CPT, ATP luminescence, 48 h. Potency, µM (titrated, usually from 46.2 µM), most hits filed as inhibitors. hit rate 15% among 420,000. AID 686978, 2013; further: nearly all actives have a fitted effect of over 55% in size
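Stably hTDP1-transfected Tdp1-null chicken DT40 cells were treated with library compounds minus camptothecin and grown for at least 48 hr at 37 °C, after which cellular ATP was quantified by luminescence.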
KB-V1 cytotox – KB-V1 MDR subline cytotoxicity. KB-V1 MDR cells viability, CellTiter-Glo, 72 h. Potency, µM (highest dose often 46.1 µM), actives largely listed as cytotoxic. hit rate 3.4% among 400,000. AID 1347076; further: nearly all actives have a fitted effect of over 60% in size
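Potencies derive from concentration-effect curves fitted to normalized luminescence (CellTiter-Glo) of KB-V1 cells treated for 72 h at 37 degrees C in phenol-red-free DMEM containing 10% FBS.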
HT1080NT lethal – kills 2HG-producing HT-1080-NT fibrosarcoma cells | HT-1080-NT fibrosarcoma viability, CellTiter-Glo ATP luminescence, 48 h | Potency, µM (series often up to 46.1 µM), actives largely listed as cytotoxic | hit rate 1.6% among 360,000;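 further: NT is the 2HG producing partner of a matched IDH1 knockdown line; nearly all actives have a fitted effect of over 55% in size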
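Read-out is CellTiter-Glo luminescence after 10 minutes at room temperature, following 48 hours' compound treatment of HT-1080-NT cells (750 cells/well, RPMI, 5% FBS, 37 degrees C).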
HT1080 IDH1KD tx – HT-1080 IDH1 knockdown cell toxicity (counter line); HT-1080 IDH1 knockdown viability, ATP luminescence, 48 h; Potency, µM (top dose mostly 46.1 µM), most hits filed as cytotoxic; hit rate 2% among 360,000; AID 686971
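Assay cells: HT-1080 with IDH1 knockdown, 750 per well, RPMI/5% FBS. Exposure: 48 h at 37 °C following 2 h pre-incubation. Read: CellTiter-Glo luminescence; fitted concentration-response, curve class assigned.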
KB-3-1 tox – kills parental KB-3-1 adenocarcinoma cells; KB-3-1 viability, CellTiter-Glo ATP luminescence, 72 h; Potency, µM (doses to about 46.1 µM), usual class: cytotoxic; hit rate 1.4% among 400,000; further: nearly all actives have a fitted effect of over 60% in size
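Viability of parental KB-3-1 cells, measured by CellTiter-Glo luminescence, followed a 72 h incubation at 37 °C with pinned compounds in phenol-red-free DMEM containing 10% FBS.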
Numbers stand for hits; [ ] = another dose, or the depositor's remark. This is a sample that favours compounds with a hit; in the whole collection about 19% have one here. The call rests on the fitted dose curve; in most records, active means well fitted curve in the direction sought with a large enough effect; inconclusive means small, poorly fitted or top-dose-only effect, or another doubt; inactive means no such curve, though single readings can be large; an effect the other way counts as inactive or inconclusive.

Screening COC(=O)c1ccc(Oc2nc3c(c(=O)n(C)c(=O)n3C)n2C(C)C)cc1 returned TDP1 cell CPT inconclusive, TDP1 cell noCPT inactive, KB-V1 cytotox inactive and KB-3-1 tox inactive.
Cc1ccc(NC(=O)c2cc(-c3cccc(O)c3)on2)cc1C was read as TDP1 cell CPT inconclusive, TDP1 cell noCPT inconclusive, KB-V1 cytotox inactive, HT1080NT lethal inactive, HT1080 IDH1KD tx inactive and KB-3-1 tox inconclusive.
For O=[N+]([O-])c1nn(-c2ccccc2)n(O)c1=NCCc1ccccc1 the results were TDP1 cell CPT 6.5µM, TDP1 cell noCPT 15µM, KB-V1 cytotox inconclusive, HT1080NT lethal inactive, HT1080 IDH1KD tx inactive and KB-3-1 tox inconclusive.
Screening COc1ccc(NC(=O)CSc2ncc(-c3ccc(Cl)cc3)[nH]2)cc1OC returned TDP1 cell CPT inconclusive, TDP1 cell noCPT 15µM, KB-V1 cytotox inactive and KB-3-1 tox inactive.
COc1cccc(N2CCN(C(=O)CCS(=O)(=O)c3ccc4c(c3)CC(=O)N4C)CC2)c1 was read as TDP1 cell CPT inconclusive, TDP1 cell noCPT inconclusive, KB-V1 cytotox inactive and KB-3-1 tox inactive.
Screening COc1cc(C2Oc3ccccc3C=C2[N+](=O)[O-])cc(OC)c1OC (configuration not stated) returned TDP1 cell CPT 3.3µM, TDP1 cell noCPT 2.6µM, KB-V1 cytotox inconclusive, HT1080NT lethal 5.8µM, HT1080 IDH1KD tx 5.8µM and KB-3-1 tox inconclusive.
`O=C(Nc1cccnc1Cl)C1CCCN(c2ncnc3c2nc2n3CCCCC2)C1` (configuration not stated) gave TDP1 cell CPT inconclusive, TDP1 cell noCPT inconclusive, KB-V1 cytotox inactive, HT1080NT lethal inactive, HT1080 IDH1KD tx inactive and KB-3-1 tox inactive.
CC1CN(Cc2cccn2-c2cccnc2)Cc2cc(Cl)ccc2O1 (configuration not stated) was read as TDP1 cell CPT inactive[9.04 µM] and TDP1 cell noCPT 18µM.
For CC1S/C(=N/N=C2CCCCC2)NC1=O (configuration not stated) the results were TDP1 cell CPT 2.91µM, TDP1 cell noCPT 10.3µM, KB-V1 cytotox inactive, HT1080NT lethal inactive, HT1080 IDH1KD tx inactive and KB-3-1 tox inactive.
Cc1ccc2ccc(C(Nc3ccccc3)c3ccc(C(C)C)cc3)c(O)c2n1 (configuration not stated) was read as TDP1 cell CPT 15µM, TDP1 cell noCPT 12µM, KB-V1 cytotox inconclusive, HT1080NT lethal inconclusive, HT1080 IDH1KD tx inconclusive and KB-3-1 tox 15µM.
Screening COc1ccc(C2CC(c3ccc4ccccc4c3)=NN2C(=O)COC(=O)C2CCC(=O)N2)cc1 (configuration not stated) returned TDP1 cell CPT 16µM, TDP1 cell noCPT inconclusive, KB-V1 cytotox inactive, HT1080NT lethal inconclusive, HT1080 IDH1KD tx inconclusive and KB-3-1 tox inactive.
Screening CN(CC(=O)Nc1ccc(F)cc1)C(=O)CNC(=O)C1CCCCC1 returned TDP1 cell CPT inactive, TDP1 cell noCPT inactive, KB-V1 cytotox inactive, HT1080NT lethal inactive, HT1080 IDH1KD tx inactive and KB-3-1 tox inactive.
For CCCCN(CC)Cc1ccc(CNC(=O)Nc2ccc(OC)cc2OC)o1 the results were TDP1 cell CPT inactive, TDP1 cell noCPT inconclusive, KB-V1 cytotox inactive, HT1080NT lethal inactive, HT1080 IDH1KD tx inactive and KB-3-1 tox inactive.
`COC(=O)c1cc(OC)c(OC)cc1NC(=S)NC(=O)c1ccco1` gave TDP1 cell CPT 21µM, TDP1 cell noCPT 10µM, KB-V1 cytotox inactive, HT1080NT lethal inactive, HT1080 IDH1KD tx inconclusive and KB-3-1 tox inactive.
`COC(=O)c1c(NC(=O)c2nc3ccccc3s2)sc2c1CCN(C(C)=O)C2` gave TDP1 cell CPT 7.3µM, TDP1 cell noCPT 6.5µM, KB-V1 cytotox inconclusive, HT1080NT lethal inactive, HT1080 IDH1KD tx inactive and KB-3-1 tox inactive.
c1ccc(C2C3=C(Nc4ncnn42)c2ccccc2CCC3)cc1 (configuration not stated) was read as TDP1 cell CPT inactive, TDP1 cell noCPT inactive, KB-V1 cytotox 18µM, HT1080NT lethal inactive, HT1080 IDH1KD tx inactive and KB-3-1 tox inactive.
Screening Cc1ccc(-n2nc3c(c2NC(=O)C(C)C)CS(=O)(=O)C3)cc1 returned TDP1 cell CPT inactive, TDP1 cell noCPT inactive, KB-V1 cytotox inactive, HT1080NT lethal inactive, HT1080 IDH1KD tx inactive and KB-3-1 tox inactive.
`COc1cc(OC)c(/C=C/c2ccc3ccccc3n2)c(OC)c1` gave TDP1 cell CPT 0.1µM, TDP1 cell noCPT 0.1µM, KB-V1 cytotox inactive and KB-3-1 tox 0.52µM.
For O=C(Cc1ccccc1)Nc1ccccc1N1CCOCC1 the results were TDP1 cell CPT inactive, TDP1 cell noCPT inactive, KB-V1 cytotox inactive, HT1080NT lethal inactive, HT1080 IDH1KD tx inactive and KB-3-1 tox inactive.
For Cc1cc(Cl)c(S(=O)(=O)N2CCN(c3ccc(F)cc3)CC2)cc1OCC(=O)NC1CCCCC1 the results were TDP1 cell CPT 12µM, TDP1 cell noCPT 8.2µM, KB-V1 cytotox inconclusive, HT1080NT lethal inconclusive, HT1080 IDH1KD tx inactive and KB-3-1 tox 0.73µM.
COc1ccc(CN(CCNC(=O)CCCCC(=O)NCCN(Cc2ccc(OC)cc2)C(C)C)C(C)C)cc1 was read as TDP1 cell CPT inconclusive, TDP1 cell noCPT inconclusive, KB-V1 cytotox inactive, HT1080NT lethal inactive, HT1080 IDH1KD tx inactive and KB-3-1 tox inactive.
N#C/C(=C/c1ccc(O)c([N+](=O)[O-])c1)C(=O)Nc1ccccc1 was read as TDP1 cell CPT 4.11µM, TDP1 cell noCPT 6.51µM, KB-V1 cytotox inconclusive, HT1080NT lethal inconclusive, HT1080 IDH1KD tx 8.2µM and KB-3-1 tox 18.4µM.
`Cn1c(=O)c2sccc2n2c(CCCC(=O)Nc3ccc(Cl)cc3)nnc12` gave TDP1 cell CPT 20.6µM, TDP1 cell noCPT inconclusive, KB-V1 cytotox inactive and KB-3-1 tox inactive.
Screening COc1ccccc1C(=O)NNC(=S)Nc1ccccc1 returned TDP1 cell CPT inactive, TDP1 cell noCPT inconclusive, KB-V1 cytotox inactive, HT1080NT lethal inactive, HT1080 IDH1KD tx inactive and KB-3-1 tox inactive.
`CN(CCc1ccccc1)C(=O)c1cccc(NC(=O)Cc2cccc(NC(=O)C3CCN(C(=O)C4CCC4)CC3)c2)c1` gave TDP1 cell CPT inconclusive, TDP1 cell noCPT 15µM, KB-V1 cytotox inactive, HT1080NT lethal inactive, HT1080 IDH1KD tx inactive and KB-3-1 tox inactive.
Screening Cc1ccc2nc(-c3ccc(C)c(NC(=O)CSc4ccc(Cl)cc4)c3)oc2c1 returned TDP1 cell CPT 13µM, TDP1 cell noCPT inconclusive, KB-V1 cytotox inactive and KB-3-1 tox inactive.
Cc1ccc(C(C)C)c(OCC(=O)Nc2cccc(-c3nc4ncccc4o3)c2)c1 was read as TDP1 cell CPT 21µM, TDP1 cell noCPT 21µM, KB-V1 cytotox inconclusive and KB-3-1 tox inactive.
